Among the test systems are MOLT-4 leukemia; SR leukemia; RPMI-8226 leukemia; OVCAR-8 ovarian; OVCAR-5 ovarian; OVCAR-4 ovarian; SK-OV-3 ovarian; IGROV1 ovarian; OVCAR-3 ovarian; HS 578T breast; NCI/ADR-RES ovarian; T-47D breast; BT-549 breast; MDA-MB-435 melanoma; SW-620 colon; MCF7 breast; HCT-116 colon; HCC-2998 colon; KM12 colon.
What all share (assay): NCI-60 one-dose screen, 48 h (100 = growth as untreated, 0 = no growth, -100 = all killed)
Settings in all cases: 10 µM unless noted

SMILES strings stand for the structures. This is part of a sample that, as a whole, favours compounds with a hit. Of some 83,000 tested, about 20% had one in any assay.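 Single-concentration screen, 48 h exposure, 96-well plates. Endpoint: percent growth. Below 10 = active.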 A number with no mark means an inactive call. Activity calls are given as the source filed them.

Regarding `CCN1C(=O)C(=C/C=C/c2ccccc2)C(=O)N(CC)C1=O`, the growth with MOLT-4 leukemia was 6.92% (active); with SR leukemia, -6.58% (active); with RPMI-8226 leukemia, 61%; with OVCAR-8 ovarian it was 54%; in the test with OVCAR-5 ovarian, 107%; with OVCAR-4 ovarian, 111%. For the same compound, the growth with SK-OV-3 ovarian was 103%; in the test with IGROV1 ovarian, 84.5%; in the test on OVCAR-3 ovarian, 42.6%; in the test with HS 578T breast it was 91.2%; in the test on NCI/ADR-RES ovarian it was 78.6%; in the test on T-47D breast, 96.3%. The growth with BT-549 breast was 91.9%; in the test with MDA-MB-435 melanoma it was 29.9%; in the test on SW-620 colon it was 26.5%; with MCF7 breast, 74.5%; in the test with HCT-116 colon, 16.3%; with HCC-2998 colon, 112%. Also, the growth with KM12 colon was 86.5%.

For the compound `COC(=O)[C@@H](C)C[C@H](Cc1ccccc1)NC(=O)c1nc([C@@H](C[C@H](C(C)C)N(C)C(=O)[C@@H](NC(=O)[C@H]2CCCN2C)C(C)C)OC(C)=O)sc1C`, the growth in the test with MOLT-4 leukemia was 15.3%; in the test on SR leukemia, 5.28% (active); in the test on RPMI-8226 leukemia, 20.6%; in the test on OVCAR-8 ovarian it was 14.5%; in the test on OVCAR-5 ovarian, 30.7%; in the test with OVCAR-4 ovarian, 49.9%. Besides, the growth in the test with SK-OV-3 ovarian is 1.93% (active); in the test on IGROV1 ovarian, 27.4%; in the test on OVCAR-3 ovarian, -9.82% (active); with HS 578T breast, 18.8%; in the test on NCI/ADR-RES ovarian, 4.35% (active); with T-47D breast it was 43.2%. The growth in the test on BT-549 breast was -12.7% (active); in the test with MDA-MB-435 melanoma it was -18.4% (active); with SW-620 colon, 20.1%; in the test on HCC-2998 colon, 13.5%; in the test on KM12 colon it was 11.9%.

For `CCCCCCCCC(CO)NCCc1ccccc1` (stereo not drawn), the growth was 60.5% with MOLT-4 leukemia; 76.7% with SR leukemia; 80.4% in the test with RPMI-8226 leukemia; 81.1% in the test on OVCAR-8 ovarian; 101% with OVCAR-5 ovarian; 108% in the test with OVCAR-4 ovarian. Further, the growth in the test on SK-OV-3 ovarian was 102%; with IGROV1 ovarian, 105%; in the test on OVCAR-3 ovarian, 107%; in the test on HS 578T breast, 106%; in the test with NCI/ADR-RES ovarian, 112%; in the test on T-47D breast it was 96%. The growth with BT-549 breast was 114%; with MDA-MB-435 melanoma, 103%; with SW-620 colon it was 96.2%; in the test on MCF7 breast, 103%; in the test on HCC-2998 colon it was 111%; in the test on KM12 colon, 99.9%.

For the compound `COc1ccc2c(c1)c(-c1nc(-c3c[nH]c4ncccc34)cs1)cn2CCCCN1CCCCC1`, the growth was -60.3% (active) in the test with MOLT-4 leukemia; -57.6% (active) in the test with SR leukemia; -43.6% (active) in the test on RPMI-8226 leukemia; -67.6% (active) with OVCAR-8 ovarian; -15.7% (active) in the test on OVCAR-5 ovarian; -13.3% (active) with OVCAR-4 ovarian. Also, the growth is -61.5% (active) with SK-OV-3 ovarian; -62.1% (active) in the test with IGROV1 ovarian; -71.4% (active) with OVCAR-3 ovarian; -23.3% (active) with HS 578T breast; 1.16% (active) in the test with NCI/ADR-RES ovarian; -55.5% (active) in the test with T-47D breast. Moreover, the growth with BT-549 breast is 69.2%; with MDA-MB-435 melanoma it was -92.7% (active); in the test with SW-620 colon, -71.9% (active); in the test with MCF7 breast, -74.9% (active); with HCT-116 colon it was -98.9% (active); with HCC-2998 colon, -9.73% (active). Moreover, in the test with KM12 colon, the growth is -62.9% (active).

With `Cn1cc(-c2csc(-c3cn(CCN4CCOCC4)c4ccccc34)n2)c2cccnc21`, the growth was 29.9% in the test on MOLT-4 leukemia; 63.6% in the test on SR leukemia; 29.6% with RPMI-8226 leukemia; 29.5% in the test on OVCAR-8 ovarian; 95.6% with OVCAR-5 ovarian; 64.2% with OVCAR-4 ovarian. In addition, the growth is 105% in the test with SK-OV-3 ovarian; 61.8% in the test with IGROV1 ovarian; 70% in the test on OVCAR-3 ovarian; 78% with HS 578T breast; 31.4% with NCI/ADR-RES ovarian; 2.94% (active) in the test on T-47D breast. Also, the growth in the test on BT-549 breast is 45.1%; in the test on MDA-MB-435 melanoma, 65.1%; with SW-620 colon, 83.1%; in the test with MCF7 breast it was 30.7%; with HCC-2998 colon, 99.2%; in the test with KM12 colon, 56.5%.

`CCOC(=O)[C@@H](C)C[C@H](Cc1ccccc1)NC(=O)c1csc([C@@H](C[C@H](C(C)C)N(C)C(=O)[C@H](CCC(C)C)NC(=O)[C@H]2CCCCN2C)OC(C)=O)n1`: the growth in the test on MOLT-4 leukemia was 10.3%; in the test on SR leukemia, 4.32% (active); in the test with RPMI-8226 leukemia, 12.6%; in the test with OVCAR-8 ovarian, 18%; in the test on OVCAR-5 ovarian it was 28.2%; in the test on OVCAR-4 ovarian, 48.2%. Besides, the growth in the test with SK-OV-3 ovarian was 2.1% (active); in the test with IGROV1 ovarian it was 26.1%; in the test on OVCAR-3 ovarian, -1.34% (active); in the test on HS 578T breast, 5.53% (active); in the test on NCI/ADR-RES ovarian, 4.75% (active); in the test with T-47D breast it was 64.9%. For the same compound, the growth is -24.5% (active) in the test on BT-549 breast, -1.75% (active) in the test on MDA-MB-435 melanoma, 25.4% in the test with SW-620 colon and 10% in the test with HCC-2998 colon.

Turning to `CCOC(=O)CCN(C)C1=Nc2ccc(Cl)cc2C(c2ccccc2)=[N+]([O-])C1`, the growth with MOLT-4 leukemia is 94.1%; with SR leukemia it was 85.8%; in the test with RPMI-8226 leukemia, 106%; with OVCAR-8 ovarian, 101%; in the test with OVCAR-5 ovarian, 109%; in the test with OVCAR-4 ovarian, 99.4%. The growth with SK-OV-3 ovarian was 106%; with IGROV1 ovarian, 107%; with OVCAR-3 ovarian, 110%; in the test with HS 578T breast it was 96%; with NCI/ADR-RES ovarian, 104%; in the test with T-47D breast, 101%. The growth was 88.9% in the test on BT-549 breast; 115% in the test on MDA-MB-435 melanoma; 104% with SW-620 colon; 97.1% in the test with MCF7 breast; 102% in the test with HCC-2998 colon; 104% in the test on KM12 colon.

As for `C=C1C[C@](OC)([C@H](O)C(=O)N[C@@H](OC)[C@@H]2C[C@@H](O)C(C)(C)[C@@H](C[C@@H](COC)OC)O2)O[C@H](C)[C@@H]1C`, the growth was -51.7% (active) with MOLT-4 leukemia; -39.2% (active) with SR leukemia; -72.5% (active) with RPMI-8226 leukemia; -20.8% (active) with OVCAR-8 ovarian; -29.8% (active) in the test on OVCAR-5 ovarian; -38.4% (active) in the test with OVCAR-4 ovarian. Further, the growth with SK-OV-3 ovarian is -9.43% (active); in the test with IGROV1 ovarian it was -66.8% (active); with OVCAR-3 ovarian, -43.9% (active); in the test on HS 578T breast, -46.2% (active); in the test on NCI/ADR-RES ovarian, -42.3% (active); with T-47D breast, -7.29% (active). In addition, the growth in the test with BT-549 breast is -59.9% (active); in the test with MDA-MB-435 melanoma, -83.3% (active); with SW-620 colon, -64.3% (active); with MCF7 breast, -52.6% (active); with HCT-116 colon, -16.7% (active); in the test with KM12 colon, -41.8% (active).

Values taken from PubChem BioAssay (NCI).
